Experimental data from PubChem BioAssay.
Active and inactive are the calls of the source.

Key:
[1] = tested on: Plasmodium falciparum Sir2 (PF13_0152, Sir2A); test: pfSir2 binders on small-molecule microarrays, primary screen, biochemical, small-molecule microarray, 635 nm fluorescence (AID 1098); conditions: small-molecule microarray binding, fluorescence 635 nm; higher = more signal;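 also: score merges spot fluorescence intensity with its signal-to-noise ratio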
[2] = small-molecule microarray binders of probe aDKK1, primary screen, biochemical, biotinylated probe, 635/667 nm fluorescence (AID 1099); conditions: higher = more signal;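 also: score merges 667nm spot fluorescence with signal to noise across triplicate slides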
[3] = small-molecule microarray binders of probe aCHRDL2, primary screen, biochemical, biotinylated probe, 635/667 nm fluorescence (AID 1100); conditions: higher = more signal
[4] = splicing luciferase reporter signal modulators, primary screen, spliceosome inhibition project, cell-based, HEK293, splice +/- reporter (AID 1101); conditions: luminescence, 24 h, higher = more signal, called active from +8 up or from −8 down;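 also: HEK293 cells carrying a splicing-competent luciferase reporter gene; test concentration not given here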
[5] = biological target: Fibroblast growth factor 10 (Homo sapiens) (UniProt O15520); test: FGF10 binders on small-molecule microarrays, primary screen, biochemical, small-molecule microarray, 635 nm fluorescence (AID 1102); conditions: FGF10 binding, fluorescence 635 nm, higher = more signal
Chain of Fibroblast growth factor 10 (Homo sapiens) (O15520 whole entry, looked up): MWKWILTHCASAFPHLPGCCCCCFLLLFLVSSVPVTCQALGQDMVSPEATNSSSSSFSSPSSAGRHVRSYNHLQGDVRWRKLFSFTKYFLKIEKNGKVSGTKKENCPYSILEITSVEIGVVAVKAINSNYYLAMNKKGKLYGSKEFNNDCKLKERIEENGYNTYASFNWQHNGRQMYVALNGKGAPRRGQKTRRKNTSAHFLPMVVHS

[6] = tested on: glycogen synthase kinase-3 (GSK3A per assay name; protocol says GSK3B); test: GSK3 binders on small-molecule microarrays, primary screen, biochemical, small-molecule microarray, 635 nm fluorescence, GSK3A (AID 1103); conditions: small-molecule microarray binding, fluorescence 635 nm; higher = more signal; also: the record names both GSK3A and GSK3B
[7] = biological target: Epidermal growth factor receptor (Homo sapiens) (UniProt P00533); test: EGFR binders on small-molecule microarrays, primary screen, biochemical, small-molecule microarray, 635 nm fluorescence (AID 1104); conditions: EGFR binding, higher = more signal;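 also: score merges 667 nm emission intensity with spot signal to noise over triplicate slides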
Chain of Epidermal growth factor receptor (Homo sapiens) (P00533 whole entry, looked up): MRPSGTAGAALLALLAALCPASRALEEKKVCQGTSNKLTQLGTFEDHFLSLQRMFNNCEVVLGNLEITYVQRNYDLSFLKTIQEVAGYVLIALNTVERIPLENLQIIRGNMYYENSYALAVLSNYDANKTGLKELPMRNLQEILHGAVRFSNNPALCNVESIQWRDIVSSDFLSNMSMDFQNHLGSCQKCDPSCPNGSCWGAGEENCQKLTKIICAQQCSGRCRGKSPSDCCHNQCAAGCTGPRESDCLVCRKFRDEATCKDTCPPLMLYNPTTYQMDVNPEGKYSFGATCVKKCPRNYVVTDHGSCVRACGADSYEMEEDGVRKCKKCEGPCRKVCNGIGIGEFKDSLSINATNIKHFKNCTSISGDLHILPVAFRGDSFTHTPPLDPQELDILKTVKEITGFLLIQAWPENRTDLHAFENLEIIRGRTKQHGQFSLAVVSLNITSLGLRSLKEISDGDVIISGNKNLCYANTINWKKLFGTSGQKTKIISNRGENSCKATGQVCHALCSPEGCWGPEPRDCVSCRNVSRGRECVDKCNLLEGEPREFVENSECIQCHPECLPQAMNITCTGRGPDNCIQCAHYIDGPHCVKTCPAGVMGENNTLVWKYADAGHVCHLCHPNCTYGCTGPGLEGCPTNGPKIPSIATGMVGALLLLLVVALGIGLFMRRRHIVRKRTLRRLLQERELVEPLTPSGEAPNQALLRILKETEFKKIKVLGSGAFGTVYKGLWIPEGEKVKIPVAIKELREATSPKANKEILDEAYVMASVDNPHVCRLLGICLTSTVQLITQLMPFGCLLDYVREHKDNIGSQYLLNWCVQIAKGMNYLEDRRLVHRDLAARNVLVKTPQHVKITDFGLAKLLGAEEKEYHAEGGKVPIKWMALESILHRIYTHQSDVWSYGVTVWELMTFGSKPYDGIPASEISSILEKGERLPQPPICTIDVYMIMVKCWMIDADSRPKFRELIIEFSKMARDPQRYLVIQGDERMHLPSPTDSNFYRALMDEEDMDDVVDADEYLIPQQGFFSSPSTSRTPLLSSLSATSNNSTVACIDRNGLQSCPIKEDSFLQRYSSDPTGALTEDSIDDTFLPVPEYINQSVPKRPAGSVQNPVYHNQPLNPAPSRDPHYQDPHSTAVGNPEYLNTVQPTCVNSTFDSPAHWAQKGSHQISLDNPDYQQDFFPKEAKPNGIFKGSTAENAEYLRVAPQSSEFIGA

[8] = biological target: Follistatin-related protein 3 (Homo sapiens) (UniProt O95633); test: FSTL3 binders on small-molecule microarrays, primary screen, biochemical, small-molecule microarray, 635 nm fluorescence (AID 1105); conditions: FSTL3 binding, higher = more signal;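 also: score merges emission near 667 nm and signal to noise per printed spot across three slides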
Chain of Follistatin-related protein 3 (Homo sapiens) (O95633 whole entry, looked up): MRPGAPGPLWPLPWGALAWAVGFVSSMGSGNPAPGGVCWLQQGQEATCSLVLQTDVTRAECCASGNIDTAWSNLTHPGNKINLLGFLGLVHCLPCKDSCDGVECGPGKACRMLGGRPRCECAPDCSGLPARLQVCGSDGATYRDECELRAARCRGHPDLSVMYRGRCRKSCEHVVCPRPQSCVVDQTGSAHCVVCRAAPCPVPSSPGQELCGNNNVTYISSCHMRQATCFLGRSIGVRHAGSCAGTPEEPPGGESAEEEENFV

[9] = biological target: Dickkopf-related protein 1 (Homo sapiens) (UniProt O94907); test: DKK1 binders on small-molecule microarrays, primary screen, biochemical, small-molecule microarray, 635 nm fluorescence scan (AID 1106); conditions: DKK1 binding, higher = more signal;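 also: score merges emission near 667 nm with signal to noise over three replicate slides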
Chain of Dickkopf-related protein 1 (Homo sapiens) (O94907 whole entry, looked up): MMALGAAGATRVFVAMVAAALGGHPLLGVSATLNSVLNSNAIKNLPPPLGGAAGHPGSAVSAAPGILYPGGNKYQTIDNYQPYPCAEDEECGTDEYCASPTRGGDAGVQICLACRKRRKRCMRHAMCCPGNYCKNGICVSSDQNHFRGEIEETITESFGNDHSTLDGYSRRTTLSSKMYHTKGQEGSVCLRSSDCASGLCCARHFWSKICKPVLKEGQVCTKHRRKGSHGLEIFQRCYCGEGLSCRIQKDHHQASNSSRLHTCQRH

[10] = tested on: Inhibin beta A chain (activin A); test: INHBA (activin A) binders on microarrays, primary screen, biochemical, small-molecule microarray, 635 nm fluorescence scan (AID 1107); conditions: small-molecule microarray binding, higher = more signal;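 also: mouse activin A protein probed at 4.33 µg/mL on printed slides; score merges bound-protein fluorescence near 667 nm with spot signal-to-noise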
[11] = tested on: Human papillomavirus type 1a protein E7 (residues 44-93); test: HPV1a E7 fragment binders on microarrays, primary screen, biochemical, small-molecule microarray, residues 44-93, 635 nm fluorescence (AID 1108); conditions: small-molecule microarray binding, fluorescence 635 nm; higher = more signal;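 also: E7 fragment applied at 1 µg/mL in TBST for 1 h at 4 C; score combines spot fluorescence with its signal to noise ratio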
[12] = modulators of HCV replicon luciferase signal, primary screen, HCV replication inhibitor project, Huh7 cells, luciferase reporter (AID 1109); conditions: 48 h, higher = more signal;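 also: huh7 hepatoma cells harbouring a luciferase neomycin HCV replicon reporter; luciferase luminescence as measure of HCV replicon replication; test concentration not given here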
[13] = biological target: Left-right determination factor 2 (Homo sapiens) (UniProt O00292); test: LEFTY2 binders on small-molecule microarrays, primary screen, biochemical, small-molecule microarray, 635 nm fluorescence scan (AID 1110); conditions: LEFTY2 binding, higher = more signal
Chain of Left-right determination factor 2 (Homo sapiens) (O00292 whole entry, looked up): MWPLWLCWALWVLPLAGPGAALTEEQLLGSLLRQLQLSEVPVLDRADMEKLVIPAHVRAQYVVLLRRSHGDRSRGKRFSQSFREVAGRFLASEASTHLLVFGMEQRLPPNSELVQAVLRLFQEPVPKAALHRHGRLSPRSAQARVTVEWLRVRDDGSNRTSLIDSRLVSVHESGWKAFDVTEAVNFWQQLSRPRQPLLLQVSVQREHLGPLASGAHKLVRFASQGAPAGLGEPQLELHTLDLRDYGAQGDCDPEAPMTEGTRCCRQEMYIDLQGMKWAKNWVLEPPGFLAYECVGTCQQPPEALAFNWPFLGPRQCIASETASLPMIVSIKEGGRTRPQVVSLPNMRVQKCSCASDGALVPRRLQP

[14] = biological target: Calmodulin-1 (Homo sapiens) (UniProt P0DP23); test: CALM1 binders on microarrays, EGTA buffer, profiling panel, biochemical, small-molecule microarray, Cy5-labelled CALM1 (AID 1111); conditions: Cy5-CALM1 binding fluorescence, higher = more signal;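 also: labelled calmodulin applied in Tris saline Tween buffer holding calcium plus EGTA and DTT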
[15] = biological target: Calmodulin-1 (Homo sapiens) (UniProt P0DP23); test: calcium-bound CALM1 binders on microarrays, profiling panel, artefact control for SMM control-protein annotation, biochemical, small-molecule microarray, Cy5-labelled CALM1, plus calcium (AID 1112); conditions: Cy5-CALM1 binding fluorescence, higher = more signal;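 also: score merges spot fluorescence with signal to noise from triplicate slides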
[16] = small-molecule microarray binders of probe aWnt5a, primary screen, biochemical, biotinylated probe, 635/667 nm fluorescence (AID 1113); conditions: higher = more signal;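 also: score merges 667 nm fluorescence intensity with signal-to-noise per printed feature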
[17] = small-molecule microarray binders of probe aShh, primary screen, biochemical, biotinylated probe, 635/667 nm fluorescence (AID 1114); conditions: higher = more signal;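 also: probe is biotin-labelled aShh protein from a stem cell growth factor screen; measures binding of labelled protein to compounds printed on the slide; score merges feature fluorescence at 667 nm with signal-to-noise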
[18] = small-molecule microarray binders of probe aNog, primary screen, biochemical, biotinylated probe, 635/667 nm fluorescence (AID 1115); conditions: higher = more signal;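 also: probe is biotinylated aNog protein used at 0.15 µg/mL for 1 h at 4 C; z-score combines 667 nm fluorescence of each spot with its signal to noise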
[19] = biological target: Torsin-1A-interacting protein 1 (Homo sapiens) (UniProt Q5JTV8); test: LAP1 binders from COS7 cell lysate, primary screen, small-molecule microarray, 635/667 nm fluorescence (AID 1116); conditions: COS7-hLAP1 lysate binding, 635 nm fluorescence, higher = more signal
Chain of Torsin-1A-interacting protein 1 (Homo sapiens) (Q5JTV8 whole entry, looked up): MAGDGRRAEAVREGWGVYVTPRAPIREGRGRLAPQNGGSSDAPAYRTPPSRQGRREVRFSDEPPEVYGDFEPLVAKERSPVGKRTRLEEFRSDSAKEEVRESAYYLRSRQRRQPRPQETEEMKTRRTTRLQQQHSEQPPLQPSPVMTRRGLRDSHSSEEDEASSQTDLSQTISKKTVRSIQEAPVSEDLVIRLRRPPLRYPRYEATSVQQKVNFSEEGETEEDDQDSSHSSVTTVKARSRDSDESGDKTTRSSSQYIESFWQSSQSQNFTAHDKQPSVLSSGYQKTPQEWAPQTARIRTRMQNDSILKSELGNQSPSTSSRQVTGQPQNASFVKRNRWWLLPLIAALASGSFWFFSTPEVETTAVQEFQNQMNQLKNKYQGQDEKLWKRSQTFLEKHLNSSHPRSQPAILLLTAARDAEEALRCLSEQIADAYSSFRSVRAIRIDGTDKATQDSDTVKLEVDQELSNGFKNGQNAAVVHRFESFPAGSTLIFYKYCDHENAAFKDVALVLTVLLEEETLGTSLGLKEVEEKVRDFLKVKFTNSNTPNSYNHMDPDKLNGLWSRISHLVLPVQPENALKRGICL

[20] = biological target: Alpha-bungarotoxin (Bungarus multicinctus) (UniProt P60615); test: alpha-bungarotoxin binders on microarray, profiling panel, artefact control for SMM control protein annotation, biochemical, small-molecule microarray, Alexa647 label, 635/667 nm fluorescence (AID 1117); conditions: alpha-BTX-A647 binding fluorescence, higher = more signal
Chain of Alpha-bungarotoxin (Bungarus multicinctus) (P60615 whole entry, looked up): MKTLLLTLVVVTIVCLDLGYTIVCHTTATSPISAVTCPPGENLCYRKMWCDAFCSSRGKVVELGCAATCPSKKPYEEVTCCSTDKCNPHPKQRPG

| Compound | composite z-score [1] | composite z-score [2] | composite z-score [3] | z-score [4] | composite z-score [5] | composite z-score [6] | composite z-score [7] | composite z-score [8] | composite z-score [9] | composite z-score [10] | composite z-score [11] | z-score [12] | composite z-score [13] | composite z-score [14] | composite z-score [15] | composite z-score [16] | composite z-score [17] | composite z-score [18] | composite z-score [19] | composite z-score [20] |
| --- | --- | --- | --- | --- | --- | --- | --- | --- | --- | --- | --- | --- | --- | --- | --- | --- | --- | --- | --- | --- |
| [N-]=[N+]=NCc1ccccc1C[C@]1(C(=O)O)N=C(c2ccc(OCCCO)cc2)O[C@H]1c1ccccc1CN=[N+]=[N-] | 1.07 | 0.804 | 1.01 | -1.17 (inactive) | 0.126 | 0.421 | -0.125 | 0.541 | -0.742 | 0.458 | 1.43 | -1.21 | -0.524 | 1.74 | 0.411 | -0.0792 | -0.0146 | 1.16 | 0.978 | 1.68 |
| N#Cc1ccc(NN2C(C(O)C3CCCCC3)C=CC3C(=O)N(c4ccccc4)C(=O)C32)cc1 (stereo not given) | 0.908 | 0.458 | 0.811 | 1.23 (inactive) | 1.09 | 1.3 | -0.0355 | 1.28 | -0.547 | 0.249 | 1.48 | -0.785 | 0.0137 | 1.82 | 0.779 | 0.0859 | 0.294 | 1.32 | -0.102 | 1.09 |
| O=C1O[C@H](c2ccccc2)[C@H](c2ccccc2)N2[C@H]1[C@@H](C(=O)N1CCN(c3ncccn3)CC1)[C@]1(C(=O)Nc3ccccc31)[C@H]2c1ccc(OCCO)cc1 | 0.348 | -0.0864 | 0.174 | -1.15 (inactive) | 1.29 | 1.22 | 0.665 | 1.32 | 0.632 | 0.395 | 1.42 | -1.67 | 0.609 | -0.316 | -0.802 | -0.0286 | -0.0578 | -0.0464 | 0.75 | 0.4 |
| C=CCNC(=O)[C@@H]1[C@H]2C(=O)O[C@H](c3ccccc3)[C@H](c3ccccc3)N2[C@H](c2ccccc2OCCO)[C@@]12C(=O)Nc1ccc(C#CC3=CCCCC3)cc12 | 0.71 | -0.0328 | 0.111 | -0.829 (inactive) | 1.22 | 1.32 | 0.478 | 1.38 | 0.479 | 0.982 | 1.41 | -3.27 | 0.604 | 1.09 | 0.17 | -0.0523 | 0.0611 | -0.278 | 0.668 | 1.24 |
| C=C[C@@H](COC(C)=O)N(Cc1ccc([N+](=O)[O-])cc1)S(=O)(=O)c1ccc(Br)cc1 | 0.566 | 0.965 | 0.992 | -0.807 (inactive) | 0.599 | 0.283 | 0.292 | 0.352 | -0.0075 | 0.663 | -0.541 | -0.365 | 0.59 | 0.989 | 0.729 | -0.0597 | -0.0709 | 0.392 | 0.546 | 1.78 |
| C=C(CCCC)C(=O)CC[C@H](OC(=O)c1cccnc1)c1cccc(OCCO)c1 | 0.681 | -0.298 | 0.165 | 4.13 (inactive) | 0.309 | -0.208 | -0.502 | -0.688 | -0.219 | 1.29 | 0.343 | -3.04 | 0.0112 | -0.538 | -0.993 | -0.0107 | -0.0035 | -0.356 | 0.479 | -0.0331 |
| COc1cccc(C(=O)O[C@H]2CC[C@]3(C)C4=C(CCC3C2(C)C)[C@]2(C)CC[C@H]([C@H](C)CCCC(C)C)[C@@]2(C)CC4)c1 (stereo not given in full) | 0.399 | -0.056 | -0.495 | -1.23 (inactive) | 0.647 | 0.495 | 0.527 | 0.459 | 0.389 | 0.468 | -0.212 | 0.004 | 0.359 | -0.0348 | -0.441 | -0.202 | -0.138 | -0.0689 | 0.105 | 0.3 |
| O=C1OCCC=C[C@H]2OC34C=CCN(Cc5ccccc5)C(=O)[C@H]3N(CCCCCO)C(=O)[C@@H]4C12 (stereo not given in full) | 1.96 | -0.285 | 0.672 | -0.34 (inactive) | -0.779 | 1.06 | -0.744 | -0.595 | -1.19 | 0.141 | 1.1 | -0.481 | -1.24 | -0.565 | 0.13 | -0.091 | -0.154 | -0.177 | 1.95 | -1.06 |
| O=C1O[C@H](c2ccccc2)[C@H](c2ccccc2)N2[C@H]1[C@@H](C(=O)O)[C@]1(C(=O)Nc3ccc(C#CC4=CCCCC4)cc31)[C@H]2c1ccc(OCCO)cc1 | 1.43 | -0.211 | -0.701 | -0.248 (inactive) | 1.25 | 1.28 | 0.58 | 1.42 | 0.765 | 0.302 | 1.22 | -1.69 | 0.659 | 0.447 | 0.166 | 0.055 | -0.304 | 1.17 | 1.09 | 2.81 |
| COC(=O)c1ccc(C23CC2(C(NP(=O)(c2ccccc2)c2ccccc2)c2ccccc2)C3)cc1 (stereo not given) | 0.36 | 1.83 | 1.39 | -3.03 (inactive) | 0.831 | -0.0094 | 0.134 | 0.835 | -0.63 | 0.893 | 1.31 | -1.17 | -0.0656 | 2.35 | 0.696 | 0.195 | 0.484 | -0.708 | 2.58 | 1.38 |
| COc1ccc(CCNC(=O)[C@@]2(Sc3ccc(C)cc3)CC(=O)N(Cc3ccccc3Cl)[C@@H]2c2ccc(CO)cc2I)cc1 | 0.661 | 0.195 | 0.989 | -1.1 (inactive) | -0.778 | 0.351 | -1.08 | -0.78 | -1.15 | 1.24 | 0.552 | -1.98 | -0.736 | -0.252 | -0.0371 | -0.184 | 0.157 | 0.384 | 1.08 | 0.42 |
